Shown are actives, neighbours in structure and some others; about 6.3% of the full set was active somewhere.
TIM10 inh: TIM10 yeast growth inhibition; S. cerevisiae TIM10 strain growth, BacTiter-Glo luminescence, 24 h; inhibition, % at 10 µM; 330,000 compounds, 1.4% hits; AID 463195;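 active = inhibition of 40% or more at the single tested concentration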;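 note: wild-type TIM10 isogenic control strain grown at permissive 25 °C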
Mdm2-MdmX inh: human Mdm2/MdmX binding inhibition | O15151+Q00987 | SaOS-2 split-luciferase Mdm2/MdmX complementation, luminescence | inhibition, % at 8 µM | 330,000 compounds, 3% hits | AID 485346;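 active = inhibition of at least 50% at 8 µM in the primary screen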
Target sequence (O15151 whole entry, looked up): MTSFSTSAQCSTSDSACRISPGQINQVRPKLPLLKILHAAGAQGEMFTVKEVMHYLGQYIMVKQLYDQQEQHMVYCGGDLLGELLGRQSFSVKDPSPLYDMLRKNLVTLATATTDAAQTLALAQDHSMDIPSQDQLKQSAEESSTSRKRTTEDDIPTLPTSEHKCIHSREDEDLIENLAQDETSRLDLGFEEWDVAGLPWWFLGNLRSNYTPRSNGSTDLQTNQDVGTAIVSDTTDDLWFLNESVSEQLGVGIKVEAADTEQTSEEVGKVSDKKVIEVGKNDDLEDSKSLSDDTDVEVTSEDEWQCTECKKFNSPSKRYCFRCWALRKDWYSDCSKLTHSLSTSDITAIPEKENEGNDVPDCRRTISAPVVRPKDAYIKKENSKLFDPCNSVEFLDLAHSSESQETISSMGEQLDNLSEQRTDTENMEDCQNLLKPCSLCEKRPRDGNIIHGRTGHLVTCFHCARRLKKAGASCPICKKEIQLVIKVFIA
Target sequence (Q00987 whole entry, looked up): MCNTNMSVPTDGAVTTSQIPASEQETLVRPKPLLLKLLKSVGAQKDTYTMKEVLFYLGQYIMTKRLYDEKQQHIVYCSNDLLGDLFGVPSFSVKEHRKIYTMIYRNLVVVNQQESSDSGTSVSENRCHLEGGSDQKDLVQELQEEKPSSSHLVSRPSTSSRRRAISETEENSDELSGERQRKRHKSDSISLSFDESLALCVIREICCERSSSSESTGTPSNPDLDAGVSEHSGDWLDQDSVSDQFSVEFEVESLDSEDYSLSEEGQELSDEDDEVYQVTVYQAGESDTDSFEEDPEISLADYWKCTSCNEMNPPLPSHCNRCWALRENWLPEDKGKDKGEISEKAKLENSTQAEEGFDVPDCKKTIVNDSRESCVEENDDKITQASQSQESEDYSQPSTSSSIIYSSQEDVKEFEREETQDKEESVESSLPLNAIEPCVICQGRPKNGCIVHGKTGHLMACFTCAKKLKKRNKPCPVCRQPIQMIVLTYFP
tim23-1 inh: tim23-1 yeast growth inhibition; S. cerevisiae tim23-1 growth, BacTiter-Glo luminescence, 24 h; 330,000 compounds, 1.3% hits; inhibition, % at 20 µM;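 active = growth inhibition of the mutant yeast at or above 50%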;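 note: temperature-sensitive mutant grown at 25 °C; plate controls were DMSO-treated mutant yeast for no effect and medium wells lacking yeast for full effect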
MPTP block: blocks calcium-induced mitochondrial swelling; isolated mouse mitochondria, Ca2+ swelling absorbance, 30 min; inhibition, % at 10 µM; 360,000 compounds, 1.4% hits;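 active = inhibition of 50% or more, scaled per plate between neutral and stimulator controls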;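 note: 0% = DMSO wells given calcium and 100% = 1 mM EGTA wells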
tim10-1 inh: inhibits growth of tim10-1 mutant yeast; S. cerevisiae tim10-1 ts strain growth, BacTiter-Glo, 24 h; inhibition, % at 20 µM; 330,000 compounds, 2.2% hits;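 active = inhibition of at least 40%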;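 note: mutant grown at 25 °C; 0% = DMSO wells with yeast and 100% = wells holding no yeast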
tim10-1 confirm: tim10-1 yeast growth inhibition, confirmed | shares compounds with tim10-1 inh | S. cerevisiae tim10-1 ts strain growth, BacTiter-Glo, 24 h | inhibition, % at 20 µM | 7,400 compounds, 56% hits;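 active = inhibition of yeast growth at or above a set limit in either of two repeat tests at 20 µM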;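 note: tim10-1 mutant grown at permissive 25 °C to find synthetic lethal compounds; 0% = DMSO yeast wells and 100% = medium wells without yeast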
tim10 confirm: confirmation of TIM10 yeast growth inhibitors. shares compounds with TIM10 inh. S. cerevisiae tim10 strain growth, BacTiter-Glo luminescence, 24 h. inhibition, % at 10 µM. 4,600 compounds, 63% hits;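 active = inhibition of yeast growth at or above a set limit in either of two replicates at 10 µM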;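 note: this counterscreen used the strain with wild-type TIM10; 0% = yeast with DMSO and 100% = medium wells lacking yeast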
tim23-1 confirm: tim23-1 yeast growth inhibition, confirmed | shares compounds with tim23-1 inh | S. cerevisiae tim23-1 growth, BacTiter-Glo luminescence, 24 h | inhibition, % at 20 µM | 4,400 compounds, 83% hits;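 active = inhibition above about 39% in either of two replicate wells at 20 µM, limit read from the data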;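 note: temperature-sensitive tim23-1 mutant grown at 25 °C; 0% = DMSO wells with yeast and 100% = medium wells without yeast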
Mdm2-MdmX conf: confirmation of human Mdm2/MdmX interaction inhibitors; shares compounds with Mdm2-MdmX inh; Mdm2-MdmX binding, luminescent assay; inhibition, % at 8 µM; 10,000 compounds, 55% hits; AID 489028; in the data active = inhibition above about 40%
FLuc counter: inhibits full-length luciferase, flagging false Mdm2/MdmX hits | shares compounds with Mdm2-MdmX inh | 6,200 compounds, 77% hits | SaOS-2 full-length luciferase counterscreen, luminescence | inhibition, % at 8 µM;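 active = mean inhibition at 8 µM reaching about 37%, which flags the compound as non-specific, limit read from the data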;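 note: p53-null SaOS-2 cells with luciferase driven by a doxycycline-inducible promoter; compound on cells about two nights before reading with doxycycline added after day one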
MPTP counter: membrane potential counter-screen of mitochondrial pore inhibitors. shares compounds with MPTP block. isolated mitochondria, Rhodamine 123 fluorescence. inhibition, % at 10 µM. AID 624504. 5,000 compounds, 78% hits; in the data active = inhibition above about 22%;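 note: 0% = DMSO vehicle and 100% = positive control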
MPTP abs DR: dose response confirmation of mitochondrial permeability transition pore inhibitors. shares compounds with MPTP block. isolated mitochondria swelling, absorbance. IC50, µM. 780 compounds, 58% hits. AID 651561; in the data active = IC50 below about 20 µM
MPTP cs DR: active in counter-screen for permeability transition pore inhibitors; shares compounds with MPTP block; isolated mitochondria counterscreen, fluorescence read-out; IC50, µM; 780 compounds, 49% hits; AID 651564; in the data active = IC50 below about 80 µM
* hit, by the source's call; i = inactive; x = no result given.

SMILES	TIM10 inh	Mdm2-MdmX inh	tim23-1 inh	MPTP block	tim10-1 inh	tim10-1 confirm	tim10 confirm	MPTP counter	others
COC(=O)c1ccc(N=c2sc(C(=O)OC)cc(=O)n2C)cc1	x	x	x	-2	x	x	x	x
Cc1ccc(C2CC2C(=O)NNC(=S)Nc2ccc(Cl)cc2)cc1 (stereo unspecified)	7	11	4	53*	46*	31	x	73*
CCOC(=O)N1CCc2c(sc(NC(=O)c3ccc(Cl)s3)c2C(N)=O)C1	35	55*	66*	x	43*	46*	x	x	tim23-1 confirm=68*;Mdm2-MdmX conf=21
CC1CCC(NC(=O)c2[nH]c(C(F)(F)F)nc2-c2ccccc2)CC1 (stereo unspecified)	x	x	x	0	x	x	x	x
COc1ccc(/C=N/NC(=O)c2nc(-c3ccccc3)cc(-c3ccccc3)n2)cc1	12	18	5	-10	27	x	x	x
CCC1([N+](=O)[O-])COC(c2ccc(Cl)cc2)OC1 (stereo unspecified)	x	x	x	-2	x	x	x	x
O=C(Nc1ccc(Cl)c(Cl)c1)C1=Cc2ccccc2OC1	50*	-47	44	89*	40*	53*	60*	92*
CCCCCCCCCCn1c2c(c(=N)c3c1CCC3)CCC2	39	98*	83*	85*	65*	30	x	99*	tim23-1 confirm=76*;Mdm2-MdmX conf=95*;FLuc counter=6
CCCCNC(=S)Nc1ccc(C(F)(F)F)cc1	21	18	47	102*	54*	31*	x	82*
COc1ccc(CCC(=O)N2c3ccccc3N=C(c3ccc4c(c3)OCO4)C2C(=O)NCc2ccccc2)cc1 (stereo unspecified)	x	x	x	0	x	x	x	x
CN(C)CCCN(C(=O)c1ccc(S(=O)(=O)N2CCc3ccccc3C2)cc1)c1nc2c(F)cc(F)cc2s1	14	31	23	91*	42*	35*	x	-9
N/C(=N\OC(=O)Nc1ccc(Cl)cc1)c1ncc(C(F)(F)F)cc1Cl	69*	27	75*	56*	53*	64*	80*	113*	tim23-1 confirm=73*
CN1C(C(=O)Nc2ccc(OC(F)(F)F)cc2)=CC(c2cccs2)=NS1(=O)=O	40	58*	39	74*	41*	39*	x	84*	Mdm2-MdmX conf=33;FLuc counter=48*
O=C(Nc1nc(-c2ccc3c(c2)OCO3)cs1)C1COc2ccccc2O1 (stereo unspecified)	31	-9	34	1	36	x	x	x
Cc1ccc(C(=O)Oc2ccc(Br)cc2C(=S)N2CCOCC2)cc1	1	11	36	1	20	x	x	x
O=S(=O)(NCCNc1ncc(C(F)(F)F)cc1Cl)C(F)(F)F	45*	-20	47	81*	55*	46*	13	94*
COc1ccc(C=NN=C2c3ccccc3-c3ccccc32)cc1OC	x	x	x	0	x	x	x	x
CCOC(=O)N1CCN(c2cc3[nH]c(=S)[nH]c3cc2F)CC1	3	13	-9	-2	10	x	x	x
CN1/C(=C\C(=O)Nc2ccc(Cl)cc2)C(C)(C)c2ccccc21	59*	9	68*	79*	52*	62*	54*	70*	tim23-1 confirm=78*
CN1C(=O)[C@H]2[C@@H](c3ccc(C(F)(F)F)cc3)N[C@]3(CCCN(CC4CCCCC4)C3=O)[C@H]2C1=O	x	x	x	-1	x	x	x	x
O=C1CC(c2ccc3c(c2)OCCO3)Oc2ccc([N+](=O)[O-])cc21 (stereo unspecified)	45*	72*	47	5	42*	39*	54*	x	Mdm2-MdmX conf=72*;FLuc counter=144*
Cc1ccc2sc(N(CCCN(C)C)C(=O)c3ccc(S(=O)(=O)N4CCc5ccccc5C4)cc3)nc2c1C	20	98*	20	90*	40*	29	x	-5	Mdm2-MdmX conf=75*;FLuc counter=51*;MPTP abs DR=i;MPTP cs DR=>80
NC(Cc1ccc(C(F)(F)F)cc1)c1csc(Nc2nccc(C(F)(F)F)n2)n1 (stereo unspecified)	x	x	x	3	x	x	x	x
Cc1cc(OCc2cc(C(=O)N3CCC(Oc4cccnc4)CC3)no2)cc(C)c1Cl	41*	3	51*	69*	61*	38*	47*	102*	tim23-1 confirm=55*
Cc1cc(NC(=O)C2(C)CCN2C(C)C)c2ccccc2n1 (stereo unspecified)	x	x	x	1	x	x	x	x
SMILES	TIM10 inh	Mdm2-MdmX inh	tim23-1 inh	MPTP block	tim10-1 inh	tim10-1 confirm	tim10 confirm	MPTP counter	others
N#Cc1c(NC(=S)NC(=O)Cc2cccs2)sc2c1CCCCC2	19	7	33	84*	47*	29	x	74*
CCN1/C(=C/c2ccc3ccccc3[n+]2CC)C=Cc2ccccc21	52*	89*	85*	160*	74*	75*	20	68*	tim23-1 confirm=67*;Mdm2-MdmX conf=81*;FLuc counter=21
Clc1cccc(N/N=C(\Cc2nc3ccccc3[nH]2)c2ccccc2)c1	56*	5	64*	72*	40*	-12	8	70*	tim23-1 confirm=14
Cc1cc(/C=C2/SC(=S)N(c3cccc(C(F)(F)F)c3)C2=O)c(C)n1-c1cccnc1	30	38	27	105*	50*	25	x	87*
COC(=O)c1c(NC(=O)c2ccco2)sc2c1CC(C)(C)NC2(C)C	10	23	7	-1	0	x	x	x
CCCCN1/C(=C/c2ccc3ccccc3[n+]2CC)Sc2ccccc21	-45	77*	39	94*	60*	57*	x	104*	Mdm2-MdmX conf=76*;FLuc counter=32
Cc1ccc(S(=O)(=O)N2[C@@H](CO)CO[C@H]2CC(=O)OCc2ccccc2)cc1	x	x	x	0	x	x	x	x
CCCCCc1c(-c2ccc(OC)cc2)ncn1CCc1ccccc1OC	x	x	x	45	x	x	x	x
S=C(NC1CCCCC1)N(CCc1nc2ccccc2[nH]1)C1CCCC1	37	32	32	65*	50*	29	x	79*
C(=C\c1ccccc1)/CN1CCN(C(c2cc3ccccc3o2)c2nnnn2C2CCCCC2)CC1 (stereo unspecified)	x	x	x	4	x	x	x	x
